An excerpt weighted towards active compounds, which were near 12% of everything screened.
TDP1 inh – qHTS Assay for Inhibitors of Tyrosyl-DNA Phosphodiesterase (TDP1) | actives 0.28% (n = 350,000) | Potency, µM (top dose mostly 130 µM), for the others: top-dose activity change, negative = inhibition, most hits filed as inhibitors | Tyrosyl-DNA phosphodiesterase 1 (Homo sapiens), Q9NUW8 | recombinant TDP1, AlphaScreen DNA substrate cleavage; further: on the % scale 0 is the no-effect control and ±100 the full control effect; nearly all actives have a fitted effect of over 40% in size
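Recombinant human Tdp1 (E. coli-expressed, 1 nM final) preincubated with compounds 15 min at room temperature, then 5'-biotin/3'-phosphotyrosine-FITC DNA substrate (15 nM final) added for 5 min. AlphaScreen beads (10 ug/ml final) added 10 min; cleavage lowers signal.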
Sfp PPTase inh – qHTS Assay for Inhibitors of Bacillus subtilis Sfp phosphopantetheinyl transferase (PPTase) | Biochemical Sfp PPTase activity, qHTS | Potency, µM, for the others: largest response in the series, negative = inhibition, most hits filed as inhibitors | actives 3.5% (n = 310,000) | AID 1490, 2009;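 further: the enzyme is Sfp with the accession as filed and its product quenches rhodamine fluorescence; 0% = enzyme reaction without inhibitor and -100% = no enzyme wells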
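Reaction rates are the 30-min fluorescence difference (ex 525, em 598 nm) in wells containing 15 nM Sfp, 5 uM rhodamine-CoA and 12.5 uM BHQ-2-YbbR at pH 7.6 with 10 mM MgCl2.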
HP1b chromo inh – HTS for Inhibitors of HP1-beta Chromodomain Interactions with Methylated Histone Tails; Chromobox protein homolog 1 (Homo sapiens), P83916; Potency, µM (highest dose often 114 µM), without a hit: top-dose activity change, negative = inhibition, most hits filed as inhibitors; actives 0.56% (n = 390,000); AlphaScreen HP1-beta / biotin-H3K9me3 peptide binding; further: nearly all actives have a fitted effect of over 70% in size
Target sequence (P83916 whole entry, looked up): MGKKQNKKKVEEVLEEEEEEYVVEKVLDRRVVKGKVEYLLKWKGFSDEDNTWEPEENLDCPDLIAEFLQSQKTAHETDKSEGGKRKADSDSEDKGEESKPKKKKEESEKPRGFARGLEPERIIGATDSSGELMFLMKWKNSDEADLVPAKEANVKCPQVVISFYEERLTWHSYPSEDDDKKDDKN
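HP1-beta protein (50 nM final) preincubated 30 min at room temperature with biotinylated H3(1-18)K9me3 peptide (50 nM) in PBS pH 7.4, 0.01% Tween-20, then compound added for 30 min. AlphaScreen streptavidin donor/nickel chelate acceptor beads (10 ug/mL final), 30 min dark, luminescence read.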
JMJD2A Tudor – qHTS Assay for Inhibitors of JMJD2A-Tudor Domain; actives 4.4% (n = 390,000); AlphaScreen JMJD2A-Tudor / H3K4me3 peptide binding; Potency, µM (doses to about 114 µM), without a hit: top-dose activity change, negative = inhibition, usual class: inhibitors; Lysine-specific demethylase 4A (Homo sapiens), O75164; further: on the % scale 0 is the no-effect control and ±100 the full control effect; nearly all actives have a fitted effect of over 50% in size
BAZ2B block – qHTS Assay for Inhibitors of BAZ2B; AlphaScreen BAZ2B-H3K14Ac peptide displacement; actives 4.4% (n = 360,000); Bromodomain adjacent to zinc finger domain protein 2B (Homo sapiens), Q9UIF8; Potency, µM (series often up to 114 µM), without a hit: at the top dose activity change, negative = inhibition, actives largely listed as inhibitors; further: on the % scale 0 is the no-effect control and ±100 the full control effect; nearly all actives have a fitted effect of over 60% in size
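AlphaScreen luminescence quantifies BAZ2B engagement of H3K14Ac peptide; the protein and biotinylated peptide are both at 50 nM final, buffer PBS pH 7.4 with 0.01% Tween-20, all steps at room temperature.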
G9a block – qHTS Assay for Inhibitors of Histone Lysine Methyltransferase G9a; Histone-lysine N-methyltransferase EHMT2 (Homo sapiens), Q96KQ7; G9a H3K9 monomethylation, AlphaScreen, 2 h; Potency, µM (highest dose often 102 µM), without a hit: at the highest dose activity, negative = inhibition, most hits filed as inhibitors; actives 8.8% (n = 350,000); AID 504332, 2011; further: on the % scale 0 is the no-effect control and ±100 the full control effect; nearly all actives have a fitted effect of over 75% in size
Target sequence (Q96KQ7 913-1193 limits assumed): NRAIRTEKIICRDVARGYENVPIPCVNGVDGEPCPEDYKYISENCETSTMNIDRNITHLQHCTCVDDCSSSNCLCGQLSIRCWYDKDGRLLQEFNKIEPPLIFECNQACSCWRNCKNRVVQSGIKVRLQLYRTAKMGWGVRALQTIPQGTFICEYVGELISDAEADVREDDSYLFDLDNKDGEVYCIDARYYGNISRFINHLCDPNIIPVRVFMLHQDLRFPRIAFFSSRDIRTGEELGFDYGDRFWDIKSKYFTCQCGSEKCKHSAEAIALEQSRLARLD
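G9a (20 nM) preincubated 15 min RT with compounds, then 500 nM biotinylated H3K9 peptide and 20 uM SAM added; 2 h RT reaction. Monomethyl-H3K9 product detected by AlphaScreen with anti-H3K9me1 antibody, streptavidin donor and anti-rabbit IgG acceptor beads.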
* hit, by the source's call; u = inconclusive; x = not tested or not shown; [ ] = dose if it differs, or a comment. The call rests on the fitted dose curve; in most records, active means well fitted curve in the direction sought with a large enough effect; inconclusive means small, poorly fitted or top-dose-only effect, or another doubt; inactive means no such curve, though single readings can be large; an effect the other way counts as inactive or inconclusive. Potency means the concentration at half of the fitted maximal effect.

SMILES	TDP1 inh	Sfp PPTase inh	HP1b chromo inh	JMJD2A Tudor	BAZ2B block	G9a block
O=C1C(=O)N(c2cccc(Cl)c2)C(c2ccccc2[N+](=O)[O-])/C1=C(\O)c1ccccc1 (stereo not given)	0%	22µM*	-8%	u	79µM*	28µM*
c1ccc2c(c1)OCC(CNCC1COc3ccccc3O1)O2 (stereo not given)	x	-2%	47%	2%	-3%	x
O=C(O)C1Cc2ccccc2CN1S(=O)(=O)/C=C/c1ccccc1 (stereo not given)	5%	-7%	38%	-15%	79µM*	14µM*
CCCCOC(=O)c1ccc(NC2=NS(=O)(=O)c3ccccc32)cc1	x	x	23%	-11%	2%	-27%[59 µM]
COc1cc2c(cc1OC)[C@@H](Cc1ccc(OCCC#N)cc1)N(C)CC2	x	13%	7%	-2%	5%	35µM*
COc1ccc(Cc2nnc(SCc3ccc([N+](=O)[O-])cc3)o2)cc1	3%	5%	u	-35%	u	-7%
O=C1C(=O)N(Cc2ccco2)C(c2cccs2)/C1=C(\O)c1cccc([N+](=O)[O-])c1 (stereo not given)	x	45µM*	32%	-19%	-30%	24%[59 µM]
COCc1cc(C)nc(N2CCN(Cc3ccccc3)CC2)c1C#N	4%	-3%	23%	7%	34%	50µM*
O=C(O)C/C(=C\c1ccc(N2CCOCC2)c([N+](=O)[O-])c1)c1nc2ccccc2s1	3%	-9%	-6%	-9%[11.4 µM]	50µM*	u
COc1ccc(/C=C/C(=O)c2ccc(O)cc2O)cc1OC	19%	-37%	x	x	x	-27%[2.33 µM]
Cc1noc(NS(=O)(=O)c2ccc(NC(=O)CC34CC5CC(CC(Br)(C5)C3)C4)cc2)c1C	4%	30%	39%	-18%[57.1 µM]	-38%	71µM*
Cc1ccc(C)c(N2CCN(CCCNC(=O)Cn3cccc3C(=O)c3ccccc3C)CC2)c1	3%	-1%	-18%	u	-30%	-39%
CNc1nc(-c2ccccn2)nnc1-c1ccccc1	4%	63µM*	30%	5.6µM*	0.89µM*	2%[12.7 µM]
Cc1ccc(-c2nc(CS(=O)CC(=O)N3CCN(c4cccc(Cl)c4)CC3)c(C)o2)cc1 (stereo not given)	9%	x	-16%	u	25µM*	u
Cc1cccc(/C(N)=N/OC(=O)CCCc2ccccc2)c1	56µM*	4%	154%	160%	207%	223%
CCn1c(CCc2ccccc2)n[nH]c1=S	5%	-8%	19%	3.5µM*	-11%	27%[0.501 µM]
COCCSc1ccccc1C(=O)Nc1nnc(COC)s1	2%	u	-17%	-27%	-9%	u
Cc1cc(C)c2cc3c(N)c(C(=O)N4CCOCC4)sc3nc2c1	-1%	u	23%	-14%[57.1 µM]	-16%	8.9µM*
Cc1ccnc(NS(=O)(=O)c2ccc(NC(=O)Cc3ccc(F)cc3)cc2)n1	x	4%	41%	-18%	0%	u
COc1ccc(NC(=S)N2CCCC2)c(OC)c1	-1%	5%	36%	-8%	-1%	-9%
COC(=O)c1c(NC(=S)Nc2ccc(CC(=O)O)cc2)sc(C)c1C	-2%	-36%	-2%	-10%[57.1 µM]	-3%	8.9µM*
NS(=O)(=O)c1ccc(NC(=S)NCc2cccc(Cl)c2)cc1	5%	11%	26%	-16%	11%	45µM*
COc1cccc(N2C(=O)c3ccccc3C2=O)n1	0%	x	x	6%	x	x
COC(=O)CSc1nnc(-c2ccc3c(c2)OCO3)n1C	1%	14%	9%	-11%	5%[57.1 µM]	12%
C[n+]1c(/C=C/c2ccc(O)cc2)ccc2ccccc21	x	-4%	u	-25%	-33%	18µM*
SMILES	TDP1 inh	Sfp PPTase inh	HP1b chromo inh	JMJD2A Tudor	BAZ2B block	G9a block
N#Cc1nc(-c2ccccc2)oc1NCc1ccco1	3%	-5%	16%	-29%	50µM*	u
Cc1ccc(-n2nc3ccc(NC(=O)c4ccc5c(c4)OCO5)cc3n2)cc1	-2%	3%	17%	-14%	-6%	71µM*
CCCCN1C(=O)C(NC(=O)c2ccc(C(C)(C)C)cc2)(C(F)(F)F)C(C(=O)OC)=C1C (stereo not given)	7%	x	7%	-19%	-19%	1%[59 µM]
COC(=O)N[C@@H](CCc1ccccc1)/C(C(=O)OC)=C(\C)NCc1ccccc1	-3%	-13%	x	x	x	x
Cc1cc(C)c(NC(=O)CN(C)C(=O)C2CC(=O)N(c3cccc4ccccc34)C2)c(C)c1 (stereo not given)	1%	x	28%	-16%	8%	1%[12.7 µM]
C/C(=N\NC(=S)NC1CCCCC1)c1cccs1	0%	8%	u	u	50µM*	u
O=C(COC(=O)c1ccccn1)Nc1nc(-c2ccccc2)cs1	x	6%	-14%	79µM*	50µM*	-72%
COc1ccc(OC)c(S(=O)(=O)NCc2ccc3c(c2)CCN3C(=O)c2cccc(C)c2)c1	8%	x	21%[57 µM]	-14%	-11%	5%[59 µM]
CC(C)CNc1oc(-c2ccccc2Cl)nc1C#N	5%	-11%	u	-22%	u	40µM*
COc1ccc(NC(=O)CCCC(=O)O)cc1Cl	0%	18%	13%	-9%	-7%	-4%
CCCN[C@@H](C)C(=O)Nc1ccccc1C	3%	14%	x	x	x	-41%[2.33 µM]
O=C(CCCSc1ccc(Cl)cc1)Nc1cc(S(=O)(=O)N2CCOCC2)ccc1O	4%	x	u	56µM*	u	u
CCOc1ccc(-n2c(SCC(=O)N3CCC(C(=O)O)CC3)nc3ccccc3c2=O)cc1	7%	4%	16%	-12%	0%	-4%
CCOc1ccc2oc(C(=O)Nc3ccc(N4CCOCC4)cc3)c(C)c2c1	5%	9%	35%	-5%	-6%	13µM*
CCn1c(CCNC(=O)c2ccc(Cl)cc2Cl)n[nH]c1=S	-9%	4%	41%	7.1µM*	9%	40µM*
CCCCCSc1nc2c(c(=O)[nH]c(=O)n2C)n1C	2%	8%	21%	-25%	-4%	2%
CCOCC	2%	4%	x	x	x	x
C=CCn1c(N)c(C(=O)NCc2ccco2)sc1=S	2%	-14%	u	-25%	u	-20%[59 µM]
